# Bioassay records: PubChem BioAssay, National Center for Advancing Translational Sciences (NCATS)
# PLK1 PBD block: qHTS for Inhibitors of PLK1-PDB (polo-like kinase 1 - polo-box domain): Primary Screen; Serine/threonine-protein kinase PLK1 (Homo sapiens), P53350; Plk1 PBD binding of FITC phosphopeptide, fluorescence polarization; Potency, µM, for inactives: max response, negative = inhibition, hits mostly inhibitors; actives 2.8% (n = 360,000); also: series mostly up to about 57 µM; nearly all actives have a fitted effect of over 65% in size
# VDR inhibitor: Inhibitors of the vitamin D receptor (VDR): qHTS | Vitamin D3 receptor (Homo sapiens), P11473 | VDR-SRC2-3 peptide fluorescence polarization, 2 h | Potency, µM, for inactives: max response, negative = inhibition, actives largely listed as inhibitors | actives 0.93% (n = 400,000)
# Target sequence (P11473 whole entry, looked up): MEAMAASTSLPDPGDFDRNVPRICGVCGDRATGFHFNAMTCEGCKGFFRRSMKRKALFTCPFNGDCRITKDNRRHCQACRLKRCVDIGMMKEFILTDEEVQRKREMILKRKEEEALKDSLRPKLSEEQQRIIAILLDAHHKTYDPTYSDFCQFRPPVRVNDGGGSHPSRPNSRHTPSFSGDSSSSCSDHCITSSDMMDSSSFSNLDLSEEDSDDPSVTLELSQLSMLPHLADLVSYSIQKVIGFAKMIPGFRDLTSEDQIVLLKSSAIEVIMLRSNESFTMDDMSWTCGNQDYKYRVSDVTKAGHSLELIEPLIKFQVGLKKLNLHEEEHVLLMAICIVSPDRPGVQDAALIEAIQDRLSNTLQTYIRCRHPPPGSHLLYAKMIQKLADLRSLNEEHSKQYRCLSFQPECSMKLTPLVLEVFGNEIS
#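 Inhibition of the VDR/SRC2-3 peptide interaction is quantified by fluorescence polarization. Compounds (23 nl, pintool) incubate with the reagents for 2 hours at ambient room temperature.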
# TDP1 inh: qHTS Assay for Inhibitors of Tyrosyl-DNA Phosphodiesterase (TDP1); Tyrosyl-DNA phosphodiesterase 1 (Homo sapiens), Q9NUW8; recombinant TDP1, AlphaScreen DNA substrate cleavage; Potency, µM (series often up to 130 µM), inactives show at the top dose activity change, negative = inhibition, most hits filed as inhibitors; actives 0.28% (n = 350,000); also: nearly all actives have a fitted effect of over 40% in size
#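 Tdp1 1 nM final; 15 min RT w/ cpd; substrate 15 nM, 5 min; beads 10 ug/ml, 10 min; AlphaScreen read. Neg ctrl: no enzyme.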
# DT40 TDP1 no CPT: qHTS for Inhibitors of human tyrosyl-DNA phosphodiesterase 1 (TDP1): qHTS in cells in absence of CPT | DT40 Tdp1-/- hTDP1 cells, no CPT, ATP luminescence, 48 h | Potency, µM (doses to about 46.2 µM), for the others: at the highest dose activity change, negative = growth inhibition, usual class: inhibitors | actives 15% (n = 420,000) | AID 686978, 2013; also: nearly all actives have a fitted effect of over 55% in size
#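 Seeded 400 DT40-hTDP1 cells/well (vehicle DMSO, no 20 nM CPT); pinned compounds; ≥48 hr at 37 °C; CellTiter-Glo luminescence as viability measure.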
# TDP1 cell CPT: qHTS for Inhibitors of human tyrosyl-DNA phosphodiesterase 1 (TDP1): qHTS in cells in presence of CPT; chicken DT40 Tdp1-/-;hTDP1 cells + 20 nM CPT, ATP luminescence, 48 h; Potency, µM (top dose mostly 46.2 µM), inactives show top-dose activity change, negative = growth inhibition, most hits filed as inhibitors; actives 12% (n = 420,000); AID 686979, 2013; also: nearly all actives have a fitted effect of over 55% in size
#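 Chicken DT40 Tdp1-/- cells stably complemented with human TDP1 were seeded at 400 cells/well in medium containing 20 nM camptothecin, exposed to pin-transferred compounds, and grown at 37 °C for at least 48 hr. Viability was read as ATP luminescence.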
# GCN5L2 inh: qHTS Assay for Inhibitors of GCN5L2; actives 0.21% (n = 390,000); GCN5L2 HAT assay, ThioGlo1 CoA-SH fluorescence; Potency, µM (highest dose often 58.9 µM), inactives show top-dose activity change, negative = inhibition, hits mostly inhibitors
#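 Compounds, pin-transferred from DMSO stocks, meet 20nM GCN5L2 for 15 min before the reaction begins with H3(1-25) peptide (75uM) and acetyl-CoA (70uM). Thiol-reactive ThioGlo1 reports CoA release over 20 min at room temperature.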
# * = called active by the depositor; u = inconclusive; x = no result given; [ ] = dose if it differs, or a comment. This is a sample that favours compounds with a hit; in the whole collection about 18% have one here. Calls follow the shape of the dose curve; as a rule, active = well fitted curve in the direction sought with a large enough effect; inconclusive = small, poorly fitted or top-dose-only effect, or another doubt; inactive = no such curve, though single readings can be large; an effect the other way counts as inactive or inconclusive. % is scaled to controls: 0 for no effect and ±100 for the full control effect; potency is read from the fitted curve at half-maximal effect.
SMILES,PLK1 PBD block,VDR inhibitor,TDP1 inh,DT40 TDP1 no CPT,TDP1 cell CPT,GCN5L2 inh
COc1ccc(CN2CCCC(Cn3cc(C(=O)N4CCCC4)nn3)C2)c(O)c1 (centres undefined),x,x,x,-5.8%,1.1%,x
O=c1cc(COc2ccccc2Cl)nc2scc(-c3ccccc3)n12,x,-4.0%,-6.4%,u,u,-22.3%
CC1(C)CN(c2ccccc2)N(Cc2ccc(F)cc2)C1=O,-1.6%,1.0%,2.0%,9.2µM*,9.2µM*,-2.6%
Cc1cc(=O)oc2cc(O[C@@H]3O[C@H](C(=O)O)[C@@H](O)[C@H](O)[C@H]3O)ccc12,x,-7.5%,3.6%,-4.2%,14.7%,-10.0%
CC(C)(C)OC(=O)N1CCCC(C(=O)Nc2ccc(C(=O)N3CCOCC3)cc2)C1 (centres undefined),-12.2%,-7.9%,1.4%,-1.6%,1.4%,-1.1%
Cn1c(=O)c2c(nc(N3CCc4ccccc4C3)n2Cc2ccccc2F)n(C)c1=O,-3.2%,-7.4%,2.5%,15.8µM*,12.6µM*,0.3%
CCc1ccc(Nc2n[n+](-c3ccccc3)c(-c3c(Cl)cccc3Cl)s2)cc1,-19.4%,u,x,14.6µM*,23.1µM*,-2.6%
CCc1ccc(NC(=O)CSc2nc3n[nH]c(C)c3c(=N)n2-c2ccc(C)cc2)cc1,x,7.9%,5.7%,3.66µM*,6.51µM*,3.5%
Cc1cc(C)cc(NC(=O)c2nccnc2C(=O)O)c1,-13.5%,-18.2%,-11.8%,-1.8%,5.4%,-4.8%
CC[C@]12c3[nH]c4ccc(Cl)cc4c3CCN1C(=O)[C@@H](CC(=O)NCc1cccc(C(F)(F)F)c1)C[C@@H]2C(=O)N1CCN(C(=O)C2CC2)CC1,2.2%,-27.4%,-0.3%[56.1 µM],u,u,-8.3%
CCOc1ccccc1NC(=O)Cn1ncc2c([nH]c3ccccc32)c1=O,x,-2.6%,5.0%,-25.4%,-18.4%,-12.4%
CCCn1c2ccccc2c2cnn(CC(=O)NCCc3cc(OC)ccc3OC)c(=O)c21,x,0.8%,3.7%,16.4µM*,u,-5.5%
Cc1[nH]n(-c2ccc([N+](=O)[O-])cc2)c(=O)c1C=NCCN1CCN(C(=O)c2cccc(F)c2)CC1,-3.1%,2.8%,7.0%,9.2µM*,14.6µM*,3.1%
NC(Cc1ccccc1)c1csc(Nc2nccc(C(F)(F)F)n2)n1 (centres undefined),-13.7%,x,x,20.6µM*,16.4µM*,x
CCC(CC)c1nnc(NC(=O)COc2ccc3c(C)cc(=O)oc3c2)s1,-9.1%,8.9%,3.8%,u,u,-12.4%
CN(C)CCNCCCNc1c2ccccc2nc2cccc([N+](=O)[O-])c12,-5.9%,-3.9%,x,0.103µM*,0.0517µM*,x
O=C(c1ccco1)N1C(=O)c2cccc3cccc1c23,5.32µM*,-5.1%,x,18.4µM*,11.6µM*,-5.3%
Cc1ccc(F)cc1NC(=O)COC(=O)C1CCN(c2ccc(C(F)(F)F)cn2)CC1,-6.5%,-4.4%,x,6.5%,3.8%,-18.5%
COc1ccc(CN(C)C(=O)Cn2cnc(C(=O)Nc3ccc(C)c(C)c3)n2)cc1OC,-16.0%,-25.0%,0.6%[56.1 µM],u,18.4µM*,2.0%
CCN(C[C@H]1N[C@@](CC)(C(=O)OC)[C@H]2C(=O)N(Cc3ccccc3)C(=O)[C@@H]12)S(=O)(=O)c1ccc(C(C)(C)C)cc1,-13.8%,-3.0%,-1.0%,23.1µM*,13µM*,-1.6%
O=C(NC(=S)N1CCN(c2ccc([N+](=O)[O-])cc2)CC1)c1ccccc1F,-4.6%,-2.5%,7.1%,20.6µM*,u,-1.1%
NC(=O)CC(NC(=O)c1ccccc1)c1ccc(NCc2ccc(F)c(F)c2)c([N+](=O)[O-])c1 (centres undefined),-5.8%,1.6%,x,u,u,-7.6%
c1ccc(OCCNc2nc(NCC3CC3)nc3cc(-c4ccccc4)sc23)cc1,-3.2%,x,x,5.8µM*,5.8µM*,x
COc1cc(CNC(C)C23CC4CC(CC(C4)C2)C3)cc(OC)c1OC (centres undefined),-9.6%,-9.6%,x,u,u,-0.4%
CCOC(=O)c1ccccc1NC(=O)CN(c1cccc(C)c1C)S(=O)(=O)c1ccccc1,x,-0.9%,x,5.8µM*,7.31µM*,-15.7%
SMILES,PLK1 PBD block,VDR inhibitor,TDP1 inh,DT40 TDP1 no CPT,TDP1 cell CPT,GCN5L2 inh
CCOC(=O)C(=CNc1ccc(Cl)cn1)C(=O)OCC,-7.2%,-11.7%,1.2%,u,0.2%,-1.3%
COC(=O)c1cc2oc3ccccc3c2n1Cc1nc(-c2cccc(Cl)c2)oc1C,x,4.0%,2.0%,-4.2%,-11.5%,-1.1%
CCOC(=O)c1cnc2c(ccc3ccccc32)c1Nc1ccc(Cl)cc1,x,-7.5%,-1.0%[2.28 µM],-23.7%,-15.9%,-2.1%
Cc1ccccc1C(=O)NC(=S)Nc1ccc(Cc2ccncc2)cc1,-9.8%,-2.0%,-4.6%,u,-22.7%,-4.9%
NC(=S)Nc1ccc(Cl)c(Cl)c1,-3.5%,-5.1%,4.3%,9.2µM*,11.6µM*,-20.3%
CCc1ccc(-c2nn(CC(=O)Nc3ccccc3)c3c2cnc2ccc(F)cc23)cc1,x,-4.1%,1.9%,-19.3%,-27.2%,3.3%
Cc1ccccc1C(=O)Nc1cccc(-c2cn3cccnc3n2)c1,x,2.7%,5.5%,u,u,-17.0%
COc1cccc(-c2noc(C3CCCN(C(=O)c4ccc(F)cc4F)C3)n2)c1 (centres undefined),-6.9%,4.1%,x,-19.3%,-27.8%,2.4%
O=C(Nc1nnc([C@H]2C[C@H](O)[C@@H](CO)O2)s1)Nc1ccccc1Oc1ccccc1,-10.8%,x,x,-7.8%,-22.5%,x
Cc1ccc(C)c(CNC(=O)C2CCCCN2S(=O)(=O)c2ccc(F)cc2)c1 (centres undefined),x,7.7%,-5.3%,u,u,-6.7%
N#Cc1c(-n2cccc2/C=N/O)sc2c1CCCC2,-6.8%,-22.1%,7.8%,u,u,-5.4%
Cc1ccc2[nH]c(=O)c(CN(Cc3cccs3)C(=S)NCC3CCCO3)cc2c1 (centres undefined),-1.3%,-18.7%,-4.6%,13µM*,u,4.3%
O=C1C(c2ccccc2)CN1Cc1ccccc1 (centres undefined),-2.5%,x,x,2.7%,-25.2%,x
C#Cc1ccc(NC(=O)C2(C)CCN2C(=O)Cc2ccc(C(C)C)cc2)cc1 (centres undefined),4.5%,x,x,u,u,x
Cc1cccc(C)c1NC1=NCCCCC1,-27.1%,1.0%,1.8%,-0.4%,0.1%,-1.8%
